# Assay results as given in PubChem BioAssay (Tox21).
# Results filed as inconclusive are left out. Where a call stands in place of a potency, no number is given. Values without a mark were called inactive. The source made the active and inactive calls. The call rests on the fitted dose curve; in most records, active means well fitted cell-killing curve with a large enough effect in the repeat runs; inconclusive means weak or mixed curves, or effect the other way; inactive means flat fitted curve, though single readings scatter.
# Assay: qHTS assay to identify small molecule antagonists of the androgen receptor (AR) signaling pathway using the MDA cell line in the presence of 0.5 nM R1881 - cell viability counter screen (AID 1259242); further: nearly all actives have a fitted effect of over 45% in size
# Details: MDA-kb2 viability, CellTiter-Fluor protease fluorescence, 16 h; series mostly up to 92.4 µM
# Description: U.S. Tox21 Program National Center for Advancing Translational Sciences [NCATS] NIH Chemical Genomics Center [NCGC] U.S. Environmental Protection Agency [EPA] National Institutes of Environmental Health Sciences [NIEHS] National Toxicology Program [NTP] U.S. Food and Drug Administration [FDA] Tox21 Assay Overview: Androgen receptor (AR) is an important member of the nuclear receptor family. Its signaling plays a critical role in AR-dependent prostate cancer and other androgen related diseases. Considerable attention has been given in the past decades to develop methods to study and screen for the environmental chemicals that have the potential to interfere with metabolic homeostasis, reproduction, developmental and behavioral functions. Therefore AR binding assay for screening androgen antagonists can be used to identify potential endocrine disruptors. MDA-kb2 cells (from ATCC, deposited by Wilson et al.) were used to screen for AR inhibitors against Tox21 compound libraries. These cells are human breast carcinoma cells that were stably transfected with a luciferase reporter gene under control of the MMTV promoter that contains response elements for both androgen receptor (AR) and glucocorticoid receptor (GR). The current screening for identification of AR inhibitors against Tox21 libraries used lower concentration of (0.5 nM) R1881 as a stimulator. The cytotoxicity of the Tox21 compound libraries against MDA-kb2 cell line was tested by measuring live-cell protease activity using CellTiter-Fluor assay in the same wells.
# Tox21 Assay Protocol Summary: MDA-kb2 cells (cells cultured without CO2) were dispensed at 3,000 cells/well in 4 uL of culture medium into white wall/solid-bottom 1536-well plates (Corning Life Sciences, Corning, NY) using a Multidrop Combi (ThermoFisher Scientific, Waltham, MA) dispenser. After the assay plates were incubated at a 37C and 0% CO2 for 5 hr, 23 nL of compounds dissolved in DMSO, positive controls or DMSO only was transferred to the assay plate by a Pintool station (Kalypsys, San Diego, CA). The transfer of compounds was followed by the addition of 1 uL of 0.5 nM (final concentration) agonist (R1881)/culture medium using a Flying Reagent Dispenser (FRD, Aurora Discovery, San Diego, CA). The plates were incubated at 37C and 0% CO2 for 16 hr. For cytotoxicity assay, 1 uL of CellTiter-Fluor reagent (Promega Corporation, Madison, WI) was added to each well using the FRD and after 30 min incubation at 37C and 0% CO2, The fluorescence intensity was measured using ViewLux plate reader (PerkinElmer, Shelton, CT).
# Potency means the concentration at half of the fitted maximal effect.
SMILES,Potency,"viability change, negative = cytotoxic"
O=C1NCCN1,inactive,–
CCn1nc(C)c2c1C(=O)NCC(c1ccc(O)cc1)=N2,inactive,–
O=C(OCCOCCO)c1ccccc1Nc1cccc(C(F)(F)F)c1,inactive,–
CCCCCCCCCCCCCCC[C@H](O)[C@@H](N)CO,inactive,–
COc1ccc(CCC(=O)c2c(O)cc(O[C@@H]3O[C@H](CO)[C@@H](O)[C@H](O)[C@H]3O[C@@H]3O[C@@H](C)[C@H](O)[C@@H](O)[C@H]3O)cc2O)cc1O,inactive,–
CCCCCCOC(=O)CCCCCCCC(=O)OCCCCCC,inactive,–
ON(Cc1ccccc1)Cc1ccccc1,inactive,–
CN(C)C(=O)Nc1ccc(Oc2ccc(Cl)cc2)cc1,inactive,–
CCCCN(CCCC)C(=S)SSC(=S)N(CCCC)CCCC,inactive,–
CC(=O)Oc1ccc2c(c1)CC[C@@H]1[C@@H]2CC[C@]2(C)[C@@H](O)CC[C@@H]12,inactive,–
COc1ccccc1N=Nc1c(S(=O)(=O)O)cc2cc(S(=O)(=O)O)cc(NC(C)=O)c2c1O,25.7 µM (active),–
Brc1cc(-c2ccc(Br)c(Br)c2Br)cc(Br)c1Br,inactive,–
CC(C)C(OC(=O)c1ccccc1)C(C)(C)COC(=O)c1ccccc1 (stereo not given),inactive,–
CCCCCCCCSCCO,inactive,–
C/C=C(\C)C(=O)OCCC(C)CCC=C(C)C (stereo not given),inactive,–
NC(=O)Nc1ccc(Cl)cc1,inactive,–
CC(=O)Oc1ccc(C(=C2CCCCC2)c2ccc(OC(C)=O)cc2)cc1,inactive,–
CC1=CC(O)CC(C)(C)C1 (stereo not given),inactive,–
CC(COc1ccc(C(C)(C)C)cc1)OS(=O)OCCCl (stereo not given),inactive,–
[O]=[Bi],–,1.95% [at 8.39 µM]

SMILES,Potency,"viability change, negative = cytotoxic"
CC(C)CCCC(=O)O,inactive,–
OCC1CC=CCC1 (stereo not given),inactive,–
CCCCC(CC)CNCC(CC)CCCC (stereo not given),inactive,–
CC(C)OCC1CO1 (stereo not given),inactive,–
CC(=O)N(c1onc(C)c1C)S(=O)(=O)c1ccc(N)cc1,inactive,–
C=CCOC(=O)/C=C\C(=O)OCC=C,inactive,–
C=CC(=O)NCOCC(C)C,inactive,–
CCC(C)=O,inactive,–
O=C(O)C(Cc1cc(I)c(O)c(I)c1)c1ccccc1 (stereo not given),inactive,–
CC(=O)[C@H]1CC[C@H]2[C@@H]3C=CC4=CC(=O)CC[C@@]4(C)[C@@H]3CC[C@]12C,inactive,–
CCC(C(=O)OCCOCCN(CC)CC)c1ccccc1 (stereo not given),inactive,–
CCCC1C(CC)=CC(CC)=CN1c1ccccc1 (stereo not given),48.6 µM (active),–
CC(C)(CCl)c1ccccc1,inactive,–
CCCCCCCCCCCC(=O)[O][Sn]([CH2]CCC)([CH2]CCC)[O]C(=O)CCCCCCCCCCC,inactive,–
CC1(C)O[C@@H]2C[C@H]3[C@@H]4CCC5=CC(=O)C=C[C@]5(C)[C@H]4[C@@H](O)C[C@]3(C)[C@]2(C(=O)CO)O1,inactive,–
CC(C)(C)C(=O)C(Oc1ccc(Cl)cc1)n1ccnc1 (stereo not given),inactive,–
C[N+](C)(C)CCOC(N)=O,inactive,–
CCCCN(CCCC)CCCOC(=O)c1ccc(N)cc1,inactive,–
CCn1cc(C(=O)O)c(=O)c2cc(F)c(N3CCNCC3)nc21,inactive,–
CCCOc1ccc(S(=O)(=O)N2CCN(CC)CC2)cc1-c1nc2c(CC)n(Cc3ccccn3)nc2c(=O)[nH]1,inactive,–
